Pf growth 96h: inhibits malaria parasite growth, 96 h. Potency, µM (highest dose often 28.7 µM), inactives show top-dose activity change, negative = inhibition, usual class: inhibitors. P. falciparum luciferase reporter growth, 96 h. actives 6.9% (n = 320,000); note: potency is the fitted concentration of half-maximal effect; % is set by controls: 0 for no effect and ±100 for the full control effect
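P. falciparum expressing integrated firefly luciferase, in erythrocytes at 2% hematocrit, 0.05% parasitemia, incubated with compounds 96 h at 37 C, 5% CO2. Growth inhibition read as loss of luminescence; two-generation exposure targets delayed-death apicoplast inhibitors.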
NS1 function inh: influenza NS1 inhibition | Potency, µM (highest dose often 46.1 µM), inactives show top-dose activity, positive = more growth | actives 0.4% (n = 270,000); calls by dose curve; note: potency is the fitted concentration of half-maximal effect; actives are rising curves; nearly all actives have a fitted effect of over 50% in size
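Read-out: OD600 growth recovery of NS1-expressing budding yeast. Cells grown overnight at 30C in -URA glucose medium, washed, resuspended and diluted 1:100 in 2% galactose assay medium, pH 6.0. Same strain lacking NS1 served as positive control.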
Shiga toxin inh: Shiga toxin inhibition; Vero cells, Shiga toxin protein synthesis inhibition reporter; inhibition, % at 38.7 µM; actives 9.2% (n = 290,000); AID 2315; in the data active = inhibition mostly above about 28%, no sharp cut-off; inactive = mostly below about 43%; note: 0% is about no effect
Cycloheximide cs: counter-screen for Shiga toxin inhibitors: cycloheximide protein synthesis inhibition | cell reporter, cycloheximide protein synthesis inhibition counterscreen | max response, % | actives 12% (n = 300,000); in the data active = max response mostly above about 13%, no sharp cut-off; inactive = mostly below about 14%; note: read at 38.3 µM for the half of the compounds with a filed dose; 0% is about no effect
Giardia FBPA inh: Giardia lamblia aldolase inhibition | purified Giardia FBPA | Potency, µM (titrated, usually from 59.6 µM), for the others: at the highest dose activity, negative = inhibition, most hits filed as inhibitors | actives 0.71% (n = 290,000) | AID 2451; note: potency is the fitted concentration of half-maximal effect; % is set by controls: 0 for no effect and ±100 for the full control effect; nearly all actives have a fitted effect of over 55% in size
Target sequence (A8B2U2 whole entry, looked up): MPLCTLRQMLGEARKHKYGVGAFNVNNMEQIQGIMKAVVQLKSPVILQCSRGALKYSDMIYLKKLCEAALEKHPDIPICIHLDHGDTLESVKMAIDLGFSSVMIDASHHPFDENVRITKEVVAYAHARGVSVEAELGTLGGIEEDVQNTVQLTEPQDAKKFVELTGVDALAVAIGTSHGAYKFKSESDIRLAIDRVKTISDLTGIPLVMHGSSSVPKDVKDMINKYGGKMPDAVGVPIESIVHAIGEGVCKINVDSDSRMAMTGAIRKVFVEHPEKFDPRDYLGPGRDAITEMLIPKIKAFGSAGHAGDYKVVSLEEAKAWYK
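Giardia FBPA (40 nM reagent) was preincubated 10 min at RT with compound (up to 57.5 uM final), then substrate plus GAPDH/TPI/NAD/arsenate coupling system with diaphorase/resazurin was added; resorufin fluorescence (525/598 nm) was read after 20 min.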
Pf growth 48h: inhibits P. falciparum growth in the first generation, 48 h | Potency, µM (top dose mostly 28.7 µM), inactives show at the highest dose activity change, negative = inhibition, hits mostly inhibitors | actives 5.9% (n = 310,000) | P. falciparum luciferase growth in erythrocytes, 48 h | AID 504832; note: potency is the fitted concentration of half-maximal effect; % is set by controls: 0 for no effect and ±100 for the full control effect
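Growth was read as firefly luciferase luminescence after a 48 h, 37 C, 5% CO2 exposure of compounds to reporter-bearing P. falciparum cultures (0.1% parasitemia, 2% hematocrit final) in Albumax-supplemented RPMI 1640.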
* hit, by the source's call; [ ] = dose if it differs, or a comment. Hits are enriched below; roughly 21% of the tested compounds scored in any of these assays. Unless noted, calls come from the whole dose curve; as a rule, active = well fitted curve in the direction sought with a large enough effect; inconclusive = small, poorly fitted or top-dose-only effect, or another doubt; inactive = no such curve, though single readings can be large; an effect the other way counts as inactive or inconclusive.

CC/C(=C(\c1ccccc1)c1ccc(OCCN(C)C)cc1)c1ccccc1 was read as Pf growth 96h inconclusive, NS1 function inh -39%, Giardia FBPA inh 2% and Pf growth 48h 13µM*.
`Cc1nn(-c2ccccc2)c(N)c1C1(O)C(=O)Nc2ccc([N+](=O)[O-])cc21` (centres undefined) gave Pf growth 96h -14%, NS1 function inh 2%, Shiga toxin inh -4, Cycloheximide cs -1, Giardia FBPA inh -30% and Pf growth 48h 3%.
`CC(=O)Oc1ccc(-c2csnn2)cc1` gave Pf growth 96h 16%, NS1 function inh 4%, Shiga toxin inh -15, Cycloheximide cs -4, Giardia FBPA inh 4% and Pf growth 48h 6%.
For Cc1ccc(-n2nc3c(=O)n(CC(=O)NCCc4ccc(Cl)cc4)nc(C)c3c2C)cc1 the results were Pf growth 96h 0.93µM*, NS1 function inh 12%, Shiga toxin inh -6, Cycloheximide cs 10 and Pf growth 48h 20%.
COc1ccccc1C(=O)N/C(=C\c1cn(S(=O)(=O)N(C)C)c2ccccc12)C(=O)NCCCN1CCOCC1 was read as Pf growth 96h inconclusive, NS1 function inh -2%, Shiga toxin inh -18, Cycloheximide cs 7, Giardia FBPA inh 0% and Pf growth 48h inconclusive.
Screening C=CCn1c(SCCCc2ccccc2)nc2c1c(=O)[nH]c(=O)n2C returned Pf growth 96h 4.1µM*, NS1 function inh -70%, Shiga toxin inh -9, Cycloheximide cs -2, Giardia FBPA inh -2% and Pf growth 48h inconclusive.
Screening CCOC(=O)N1CCC(NC(=O)Cn2nc(-c3ccccc3)ccc2=O)CC1 returned Pf growth 96h 9.3µM*, NS1 function inh -3%, Shiga toxin inh -7, Cycloheximide cs -3, Giardia FBPA inh 4% and Pf growth 48h -6%.
Screening Cc1cccc([C@@H]2[C@@H]3C(=O)N(Cc4ccccc4)C(=O)[C@@H]3[C@]3(Cc4ccccc4)C(=O)N(c4cccc(Cl)c4)C(=O)N23)c1 returned Pf growth 96h 12µM* and Pf growth 48h 4.7µM*.
For COc1ccccc1CC(=O)N(Cc1ccccc1)c1ccc(C)cc1 the results were Pf growth 96h 9.3µM*, NS1 function inh -27%, Shiga toxin inh 15, Cycloheximide cs 12 and Pf growth 48h inconclusive.
Screening O=C(Nc1cc2c3c(c1)CC(=O)N3CCC2)C1CC1 returned Pf growth 96h 55% and Pf growth 48h 18%.
Screening C/C(=N\NC(=O)c1nc2ccccn2c1C)c1cccc([N+](=O)[O-])c1 returned Pf growth 96h -51%[5.75 µM], Shiga toxin inh -1, Cycloheximide cs 12, Giardia FBPA inh 1% and Pf growth 48h inconclusive.
Screening Cc1n[nH]c(C)c1CCOc1ccc(C(C)C)cc1 returned Pf growth 96h 13%, NS1 function inh -69%, Shiga toxin inh 49*, Cycloheximide cs 32, Giardia FBPA inh 3% and Pf growth 48h -1%.
CCOc1ccccc1OCC(=O)Nc1cc(S(=O)(=O)N2CCCCC2)ccc1N1CCN(CC)CC1 was read as Pf growth 96h 3.3µM* and Pf growth 48h 10µM*.
Screening O=C(CSc1nnc(-c2ccco2)n1Cc1ccccc1)OC1CCCCC1 returned NS1 function inh -61%, Shiga toxin inh 84*, Cycloheximide cs 24*, Giardia FBPA inh 0% and Pf growth 48h 161%.
Cc1cccc(-c2cc3nc(C)c(C)c(NCCCn4ccnc4)n3n2)c1 was read as Pf growth 96h inconclusive, NS1 function inh -3%, Shiga toxin inh 27, Cycloheximide cs 16, Giardia FBPA inh 4% and Pf growth 48h 1.7µM*.
Screening CCOc1ccc(-n2ccc(=O)c(C(=O)Nc3ccc(S(=O)(=O)Nc4ncccn4)cc3)n2)cc1 returned Pf growth 96h 22%, NS1 function inh -19%, Shiga toxin inh -12, Cycloheximide cs -11 and Pf growth 48h 1%.
For COc1cc(C(=O)NCCC(=O)NCc2c(F)cc(F)cc2F)cc(OC)c1OC the results were Pf growth 96h inconclusive, NS1 function inh 0%, Shiga toxin inh -7, Cycloheximide cs -2 and Pf growth 48h -11%.
Screening CSc1nsc(SCC(=O)Nc2ccccc2C(=O)O)n1 returned Pf growth 96h -25%, NS1 function inh 7%, Shiga toxin inh 44*, Cycloheximide cs 19* and Pf growth 48h 16%.
